Assay outcomes from PubChem.
D1 mod = allosterically modulates the human D1 dopamine receptor. P21728. HEK293 D1, CRE-luciferase, dopamine EC30 potentiation; actives deviate in either direction. B-score at 10 µM. actives 5.9% (n = 58,000). AID 641;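 active = luminescence count or its row- and column-corrected plate score outside the 99.7% band of the plate's sample wells, on either side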
Target sequence (P21728 whole entry, looked up): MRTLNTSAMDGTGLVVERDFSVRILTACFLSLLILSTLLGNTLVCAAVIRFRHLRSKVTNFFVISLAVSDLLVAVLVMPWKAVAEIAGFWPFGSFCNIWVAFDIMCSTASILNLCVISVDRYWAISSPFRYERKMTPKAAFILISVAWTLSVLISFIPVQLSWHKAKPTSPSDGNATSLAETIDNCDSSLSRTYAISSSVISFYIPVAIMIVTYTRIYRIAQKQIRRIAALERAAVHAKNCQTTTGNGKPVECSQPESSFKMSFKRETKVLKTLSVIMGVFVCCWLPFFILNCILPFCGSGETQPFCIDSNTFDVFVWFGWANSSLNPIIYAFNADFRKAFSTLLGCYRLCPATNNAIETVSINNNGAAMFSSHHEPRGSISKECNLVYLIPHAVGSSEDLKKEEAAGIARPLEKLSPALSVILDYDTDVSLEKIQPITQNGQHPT
hDAT+cocaine = human DAT dopamine uptake with cocaine, either direction; LLC-PK1 hDAT cells, [14C]-dopamine uptake with cocaine IC80; actives deviate in either direction; Q01959; B-score at 10 µM; actives 1.3% (n = 110,000); AID 449768;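 active = Z score or B-score, a plate-position-corrected score, falls beyond the plate's 99.7% confidence bounds, in either direction; inactive = both scores lie inside the 99.7% bounds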;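 note: scored against the spread of the other compound wells on the same plate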
CYP2C19 activ = increases human CYP2C19 enzyme activity. 96,000 tested, under 10 active. AID 1025. recombinant CYP2C19, luciferin-H EGE luminescence; stronger effect = higher value; 0 = fully inhibited enzyme, 1 = untreated enzyme. activation factor at 5 µM. P33261;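 active = activation factor of at least 2 at 5 µM in the primary screen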;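 note: 0 = wells with 2.5 mM tranylcypromine and 1 = vehicle-only wells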
CYP2C9 act = increases human cytochrome P450 2C9 activity | P11712 | recombinant CYP2C9, luciferin-H conversion, luminescence; stronger effect = higher value; factor 1 = untreated enzyme, 0 = blocked | activation factor at 5 µM | actives 1.4% (n = 96,000) | AID 1024;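 active = activation factor of 2 or more for CYP2C9 at a 5 µM dose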;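 note: 0 = sulfaphenazole-blocked wells and 1 = vehicle-only wells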
CYP2C19 inhib = blocks human cytochrome P450 2C19; P33261; actives 21% (n = 96,000); AID 778; inhibition, % at 5 µM; CYP2C19 Supersomes, luciferin-H EGE luminescence, 30 min;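 active = CYP2C19 inhibition above a set limit at 5 µM in the primary screen, cut at about 50% in these data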;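 note: plate controls were negative control wells for no effect and 2.5 mM tranylcypromine positive control for full effect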
CYP2C9 inh = human CYP2C9 inhibition; actives 20% (n = 96,000); inhibition, % at 5 µM; CYP2C9 Supersomes, luciferin-H conversion, luminescence; P11712; AID 777;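 active = blocking of liver enzyme CYP2C9 beyond about 50% at 5 µM, limit read from the data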
Starred values were filed as active, the others as inactive; . = no result given. Sampled rows, rich in hits. Any-hit rate of the full collection: about 28%.

SMILES	D1 mod	hDAT+cocaine	CYP2C19 activ	CYP2C9 act	CYP2C19 inhib	CYP2C9 inh
O=C(CSc1nnc(-c2ccncc2)n1Cc1ccco1)Nc1ccccc1Cl	-1.5	0.6	0	0.1	97*	89*
COc1ccc(CCNC(=O)CCN2C(=O)COc3ccc(C)cc32)cc1OC	0.55	1.9	0.7	0.8	31	20
CCOC(=O)c1[nH]c(C)c(C(=O)N2CCN(c3ccccc3)CC2)c1C	0.86	0.68	0.7	0.5	35	55*
CSc1nc(C2CC2)cc(-c2cccs2)c1C#N	-0.13	-0.31	0.9	1.2	5	-16
c1ccc2c(c1)nc(N1CCOCC1)c1nncn12	.	.	1	0.8	2	15
CCC(C)NC(=O)CSc1nc2ccc(N3CCOCC3)cc2c(=O)n1CCc1ccccc1 (stereo unspecified)	.	.	1	0.9	1	5
O=c1c2ccccc2nc(SCc2nnc(-c3ccccc3Br)o2)n1Cc1ccco1	-0.27	1.8	0.2	0.1	76*	94*
CCC1(C)Cc2c(sc3nc(SC)nc(NCCN(C)C)c23)CO1 (stereo unspecified)	.	0.018	0.9	0.8	12	18
O=C(NC1CCS(=O)(=O)C1)c1cnccn1 (stereo unspecified)	.	-0.0029	1	1	5	-2
CCOC(=O)C1=C(C)OC(N)=C(C#N)C1c1ccoc1 (stereo unspecified)	0.68	0.65	0.5	0.8	54*	16
Oc1c(-c2cc(-c3ccco3)[nH]n2)ccc2ccccc12	-1.6	0.82	0.6	0.3	35	74*
O=C(CSc1ccccc1)Nc1ccccc1C(=O)O	.	-0.029	1	0.7	1	33
Cc1cccc(-c2nnc(-c3cccc(NC(=O)Cc4cccs4)c3)o2)c1	.	-0.88	0.3	0.4	72*	65*
CSc1cccc(NC(=O)Nc2ccccc2)c1	-0.27	0.19	0.6	0.7	44	28
C/C(=C\C(=O)c1ccncc1)Nc1ccccc1O	-0.064	0.79	0	0.7	97*	28
O=C(NC1CCS(=O)(=O)C1)OC1CCCCC1 (stereo unspecified)	.	-0.3	.	.	.	.
COCc1c(C)cc(C)c(/C=N/O)c1C	-0.029	-0.15	1	1.2	-2	-21
CC1(C)C(=O)OC(c2ccccc2)C2(CCCC2)C1=O (stereo unspecified)	.	1	0.1	0.8	90*	21
CC(CCc1ccccc1)NC(=O)/C=C/c1ccccc1 (stereo unspecified)	.	0.61	0.5	0.5	52*	46
Nc1nc(CN2CCN(c3cccc(Cl)c3)CC2)nc(N2CCCc3ccccc32)n1	1.2	0.026	0.6	0.8	41	22
Cn1c(SCc2cccnc2)nnc1-c1c[nH]c2ccccc12	-0.33	-1.3	0.2	0.5	83*	49
CCc1[nH]nc2c1C(Cc1ccccc1)C(C#N)=C(N)O2 (stereo unspecified)	.	-0.62	0.5	0.9	53*	14
O=C(Cc1ccccc1)Nc1ccccc1N1CCN(c2ccccc2)CC1	-1.1	0.04	0.8	0.9	16	14
CCCCn1c(-c2csc3c2CCCC3)n[nH]c1=S	.	0.93	0.3	0.1	70*	89*
Cc1ccc(S(=O)(=O)N/N=C\c2ccc(C)o2)cc1	.	-0.43	0.9	0.8	6	20
SMILES	D1 mod	hDAT+cocaine	CYP2C19 activ	CYP2C9 act	CYP2C19 inhib	CYP2C9 inh
Cc1onc(-c2ccccc2Cl)c1C(=O)N1CCc2ccccc21	-2.8*	-0.63	0.3	0.7	69*	34
COC(=O)C1(C(=O)OC)NOC2C(=O)N(c3ccc(Cl)cc3Cl)C(=O)C21 (stereo unspecified)	.	-1.2	1	1.1	4	-7
Cc1cc(C)cc(N2CCN(C(=O)N3CCOCC3)CC2)c1	-0.94	0.022	0.9	1	9	-1
O=C(CSc1nc(-c2ccc(F)cc2)cs1)N1CCOCC1	0.2	-0.41	0.3	2.1*	69*	-110
C=CCNC(=O)NC(=S)c1ccccc1	.	-0.89	0.7	1	35	-2
Cc1onc(-c2ccccc2Cl)c1C(=O)OCC(=O)N1CCCc2ccccc21	0.54	1.7	0.1	0	94*	96*
CC(C)(CNC(=O)c1cccs1)CNC(=O)c1cccs1	0.024	0.051	0.4	0.1	58*	86*
CCCC(=O)Nc1cnc(NC(=O)c2cccc(F)c2)cc1C	-3.1*	-1.4	0.3	0.8	68*	23
COC(=O)c1sc(S(=O)(=O)N2CCC(C(=O)O)CC2)c(C(=O)OC)c1C	.	-0.013	1	1	3	3
COc1cccc(-c2csc3nnc(SCC(=O)NCc4cccs4)n23)c1	0.5	0.71	0.4	0.6	59*	40
O=[N+]([O-])c1ccc(Sc2nnnn2-c2ccccc2)c(Cl)c1	.	-0.74	0	0.3	98*	68*
O=C(Nc1nnc(-c2cccs2)o1)c1ccco1	-0.0084	-0.94	1	0.7	-4	34
Nn1c(SCC(=O)Nc2ccc(S(=O)(=O)N3CCCC3)cc2)nnc1C(F)(F)F	-0.25	-0.11	1.1	0.9	-7	12
Cc1nc2sc(C(c3cccs3)N3CCOCC3)c(O)n2n1 (stereo unspecified)	0.26	-0.91	0.9	1	8	-4
COc1ccc(C2C3=C(Nc4ncnn42)c2ccccc2CCC3)cc1 (stereo unspecified)	0.8	0.48	0.1	0.3	92*	68*
Cc1[nH]c2c(C)cccc2c(=O)c1Br	-0.95	-0.91	1	1.2	-3	-20
COc1ccc(Cl)cc1NC(=O)CN(C)C(C)C(=O)NCC1CCCCC1 (stereo unspecified)	.	1.5	0	2.6*	99*	-160
CCOCCCNCC(=O)N1CCN(S(=O)(=O)c2ccc(C)cc2)CC1	-0.92	-1.9	1	1	0	-2
O=C(Nc1ccc(O)c2c(=O)cc(-c3ccccc3Cl)oc12)c1cccs1	.	-0.18	.	.	.	.
COC(=O)N1CC(C)N(C(=O)OC)CC1C (stereo unspecified)	-0.27	0.036	0.9	1	13	4
COc1cc(NC(=O)CN2CCN(S(=O)(=O)c3ccc(C(C)C)cc3)CC2)cc(OC)c1	-0.57	0.007	0.3	0.7	74*	30
C=CCN1C(=O)C(Cc2ccccc2)S/C1=N/N=C/c1cccs1 (stereo unspecified)	.	0.34	0.8	0.3	23	68*
Cc1ccc(NC2=CC(=O)OC(C)C2)cc1 (stereo unspecified)	.	-0.95	1.1	1.1	-8	-9
Cn1c(Sc2ccccc2Cl)c(C=O)c2ccccc21	.	.	0.6	0.6	40	36
COc1ccc(Nc2ncccc2C(=O)NCc2ccccc2)cc1	.	0.92	0.2	0.2	84*	79*
O=C(CSC1=NCCS1)N1CCc2ccccc21	.	0.38	0.5	0.4	49	63*
CCCCC(c1nnnn1C1CCCC1)N1CCN(C(=O)c2ccco2)CC1 (stereo unspecified)	-0.46	1	0.3	0.3	73*	69*
